The AC50 is the midpoint of the concentration-response curve, whichever way the signal moves.

Molecules are shown by their SMILES. “And” between values parts separate entries of the source, which are not always exact repeats. Identical values can stand only once. Inconclusive results are not listed. More than one record can exist for a structure, and the calls need not agree. The source made the active and inactive calls. The calls were made as follows, unless noted: active = hit-call score of the fitted dose curve at least 0.9, where 1 is the maximum; inactive = score below 0.9.

Assay [1] can be described thus: ATG_PBREM_CIS: Attagene CIS-FACTORIAL HepG2 Assay for human Phenobarbital-responsive Enhancer Module (PBREM) (AID 2282955). Particulars: HepG2 PBREM cis-reporter, Attagene multiplexed transcription; actives raise or lower the signal. In a few lines:
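Endogenous transcription factors in human liver HepG2 cells drive a PBREM cis-element reporter, whose transcript level after 24 h treatment is quantified by RT-PCR with capillary electrophoresis; activity fitted in both directions against DMSO.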

Assay [2] has as its target Paired box protein Pax-6 (Homo sapiens) (UniProt P26367). Nature of the assay: ATG_Pax6_CIS: Attagene CIS-FACTORIAL HepG2 Assay for human Paired Box 6 (PAX6) (AID 2282956). The conditions noted are these: HepG2 CIS-FACTORIAL PAX6 reporter transcription, RNA readout; actives raise or lower the signal. The gist of the method:
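Transient MRTU transfection of HepG2 → compound exposure 24 h → TriZol RNA, oligo(dT) RT → PCR, 6-FAM primer extension, HpaI cut → capillary electrophoresis; activity fitted both directions against DMSO.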

A short description of assay [3]: ATG_PXRE_CIS: Attagene CIS-FACTORIAL HepG2 Assay for human Pregnane X Receptor Element (PXRE) (AID 2282957). Particulars: HepG2 Attagene CIS-FACTORIAL PXRE reporter, mRNA; actives raise or lower the signal. In a few lines:
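Cells: HepG2, transiently transfected reporter units under cis promoter control. Exposure: 24 h. Detection: reporter mRNA via RT-PCR/CE fluorescence; bidirectional fitting, DMSO-referenced.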

The nature of assay [4]: ATG_PPRE_CIS: Attagene CIS-FACTORIAL HepG2 Assay for human Peroxisome Proliferator-activated Response Element (PPRE) (AID 2282958). The conditions noted are these: HepG2 PPRE cis-element reporter, Attagene transcription factor profiling; actives raise or lower the signal. In a few lines:
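HepG2, transient MRTU transfection (cis promoter elements, endogenous TFs). 24 h dosing. RNA → oligo(dT) RT → PCR → 6-FAM primer extension → HpaI digest → CE. Bidirectional fit vs DMSO.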

The nature of assay [5]: ATG_RORE_CIS: Attagene CIS-FACTORIAL HepG2 Assay for human RAR-related Orphan Receptor Element (RORE) (AID 2282959). The conditions noted are these: HepG2 Attagene cis-factorial RORE reporter, mRNA; actives raise or lower the signal. The gist of the method: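 Transient MRTU transfection of human HepG2 liver cells (FuGene 6); 24 h compound exposure; TriZol RNA, oligo(dT) RT, PCR, FAM labeling, HpaI cut, CE fragment analysis. DMSO = negative control/baseline.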

A short description of assay [6]: ATG_Sox_CIS: Attagene CIS-FACTORIAL HepG2 Assay for human SRY-box transcription factor (SOX) (AID 2282960). The conditions noted are these: HepG2 Attagene cis-factorial SOX reporter, mRNA; actives raise or lower the signal. The gist of the method:
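Endogenous factor activity in human liver HepG2 cells carrying transfected cis-regulated reporter units. RNA taken 24 h post-dose, reverse-transcribed, PCR-amplified and sized by capillary electrophoresis. Gain or loss of signal fitted relative to DMSO.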

Assay [7] deals with Transcription factor Sp1 (Homo sapiens) (UniProt P08047). Nature of the assay: ATG_Sp1_CIS: Attagene CIS-FACTORIAL HepG2 Assay for human Specificity Protein 1 (Sp1) (AID 2282961). The conditions noted are these: HepG2 Sp1 cis-reporter transcription, actives raise or lower the signal. The gist of the method: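 Transient MRTU-transfected HepG2, 24 h compound exposure. Total RNA → oligo(dT) RT → PCR of reporter → 6-FAM primer extension → HpaI digest → CE. Endpoint fitted both directions vs DMSO.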
Chain of Transcription factor Sp1 (Homo sapiens) (P08047 whole entry, looked up): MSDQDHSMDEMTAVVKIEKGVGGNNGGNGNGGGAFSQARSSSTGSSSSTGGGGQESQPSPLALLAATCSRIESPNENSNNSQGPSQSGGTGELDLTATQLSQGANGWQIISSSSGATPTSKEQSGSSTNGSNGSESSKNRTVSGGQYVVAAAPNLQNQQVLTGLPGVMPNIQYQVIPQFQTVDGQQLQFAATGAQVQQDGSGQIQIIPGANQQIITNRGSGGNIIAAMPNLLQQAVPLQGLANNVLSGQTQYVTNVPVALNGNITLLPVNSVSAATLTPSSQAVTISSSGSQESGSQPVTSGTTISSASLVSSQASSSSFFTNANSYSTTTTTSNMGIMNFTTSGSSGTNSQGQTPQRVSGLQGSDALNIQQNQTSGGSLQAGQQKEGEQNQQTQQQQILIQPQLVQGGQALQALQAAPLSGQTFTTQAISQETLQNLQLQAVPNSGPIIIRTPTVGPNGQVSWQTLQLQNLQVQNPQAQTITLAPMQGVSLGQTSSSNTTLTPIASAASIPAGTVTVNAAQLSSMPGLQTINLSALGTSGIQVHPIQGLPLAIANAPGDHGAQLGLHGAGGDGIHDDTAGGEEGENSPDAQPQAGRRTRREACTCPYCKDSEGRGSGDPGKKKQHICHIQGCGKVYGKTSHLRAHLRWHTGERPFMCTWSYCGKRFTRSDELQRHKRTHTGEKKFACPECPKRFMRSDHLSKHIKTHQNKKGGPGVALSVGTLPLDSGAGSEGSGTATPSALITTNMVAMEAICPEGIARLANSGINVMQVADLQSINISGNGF

Assay [8] can be described thus: ATG_SREBP_CIS: Attagene CIS-FACTORIAL HepG2 Assay for human Sterol Regulatory Element Binding (SREBP) (AID 2282962). Particulars: HepG2 Attagene cis-factorial SREBP reporter, mRNA; actives raise or lower the signal. In a few lines: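 Transfected HepG2 (cis-regulated reporter library, endogenous TFs) → compound 24 h → total RNA → oligo(dT) RT → reporter-specific PCR → FAM primer extension, HpaI cut → CE fluorescence. Fit bidirectional vs DMSO.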

Assay [9] concerns the target Signal transducer and activator of transcription 3 (Homo sapiens) (UniProt P40763). Nature of the assay: ATG_STAT3_CIS: Attagene CIS-FACTORIAL HepG2 Assay for human Signal Transducer and Activator of Transcription 3 (STAT3) (AID 2282963). The conditions noted are these: HepG2, Attagene cis-factorial STAT3 reporter transcription; actives raise or lower the signal. The gist of the method: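 Transcript-level reporter assay. HepG2 transient MRTU transfection, 24 h exposure, fluorescence detection after RT-PCR and CE; DMSO baseline.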

The nature of assay [10]: ATG_TA_CIS: Attagene CIS-FACTORIAL HepG2 Assay for human TA Basal Promoter (AID 2282964). Particulars: HepG2 Attagene CIS-factorial TA basal promoter reporter; actives raise or lower the signal. The gist of the method:
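Background internal-marker endpoint from a 52-component HepG2 cis-reporter panel. Cells treated 24 h; reporter transcripts quantified via RT-PCR and CE fluorescence against DMSO baseline.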

Assay [11] in a line: ATG_TCF_b_cat_CIS: Attagene CIS-FACTORIAL HepG2 Assay for human T-Cell-Factor with beta-catenin (TCF/b-cat) (AID 2282965). The conditions noted are these: HepG2 TCF/beta-catenin cis-reporter transcription, actives raise or lower the signal. The gist of the method:
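HepG2 cells transiently transfected with multiple cis-promoter-regulated reporter transcription units, so endogenous transcription factor activity is measured. Reporter mRNA read 24 hours after dosing by RT-PCR, fluorescent labelling and capillary electrophoresis; bidirectional fitting against DMSO.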

The nature of assay [12]: ATG_TAL_CIS: Attagene CIS-FACTORIAL HepG2 Assay for human TAL Basal Promoter (AID 2282966).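 Also: background control endpoint measuring basal TAL promoter reporter mRNA not a specific factor.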 Particulars: HepG2 Attagene cis-factorial TAL promoter reporter; actives raise or lower the signal. In a few lines:
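RT-PCR plus capillary electrophoresis quantifies reporter mRNA induction in transiently transfected HepG2 cells after 24 h chemical treatment. DMSO serves as negative control and baseline for bidirectional fitting.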

Assay [13] is described as follows: ATG_TGFb_CIS: Attagene CIS-FACTORIAL HepG2 Assay for human Transforming Growth Factor (TGF) (AID 2282967). The conditions noted are these: HepG2 Attagene CIS TGFb reporter, mRNA transcription; actives raise or lower the signal. The gist of the method:
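Liver HepG2 line, cis-factorial reporter panel, 24 h dosing. Quantitation: RT-PCR products labeled with 6-FAM, cut with HpaI, resolved by capillary electrophoresis; DMSO-referenced bidirectional analysis.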

For assay [14], the target named is Estrogen receptor (Homo sapiens) (UniProt P03372). Kind of assay: ATG_ERa_TRANS: Attagene TRANS-FACTORIAL HepG2 Assay for human Estrogen Receptor alpha (ERa) (AID 2282970; active = hit-call score of the fitted dose curve at least 0.9, where 1 is the maximum). Particulars: HepG2 Attagene TRANS ERa GAL4 reporter, mRNA. In a few lines: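 Cells: HepG2, transiently transfected. Construct: GAL4-UAS reporter units regulated by exogenous NR-Gal4 chimeras. Time: 24 h. Detection: reporter mRNA by RT-PCR, capillary electrophoresis, fluorescence. Baseline: DMSO, upward fitting.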
Chain of Estrogen receptor (Homo sapiens) (P03372 whole entry, looked up, the tested form may be a part): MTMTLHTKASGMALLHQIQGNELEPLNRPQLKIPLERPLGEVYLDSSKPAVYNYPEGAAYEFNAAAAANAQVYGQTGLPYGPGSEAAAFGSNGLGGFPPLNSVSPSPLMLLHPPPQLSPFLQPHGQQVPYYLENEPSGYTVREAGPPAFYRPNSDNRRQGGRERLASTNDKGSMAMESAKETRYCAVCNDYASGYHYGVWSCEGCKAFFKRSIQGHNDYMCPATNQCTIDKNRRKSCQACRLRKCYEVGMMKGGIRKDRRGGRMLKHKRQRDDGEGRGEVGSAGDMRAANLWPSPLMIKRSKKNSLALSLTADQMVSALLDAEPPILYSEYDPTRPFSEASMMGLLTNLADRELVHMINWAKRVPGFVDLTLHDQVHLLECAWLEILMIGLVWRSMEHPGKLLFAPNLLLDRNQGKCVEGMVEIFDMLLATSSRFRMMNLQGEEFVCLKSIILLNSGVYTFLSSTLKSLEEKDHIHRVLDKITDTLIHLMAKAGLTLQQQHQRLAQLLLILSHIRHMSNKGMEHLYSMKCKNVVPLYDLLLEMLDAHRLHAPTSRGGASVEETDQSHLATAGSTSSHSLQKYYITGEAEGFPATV

Assay [15] has as its target Steroid hormone receptor ERR1 (Homo sapiens) (UniProt P11474). Nature of the assay: ATG_ERRa_TRANS: Attagene TRANS-FACTORIAL HepG2 Assay for human Estrogen-Related Receptor alpha (ERRa) (AID 2282971; active = hit-call score of the fitted dose curve at least 0.9, where 1 is the maximum). Particulars: HepG2 Attagene TRANS reporter, ERRa transactivation. In a few lines:
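Reporter transcripts from ERRa-Gal4 chimera activity measured in transiently transfected human HepG2 cells 24 hours after dosing, using RT-PCR with 6-FAM primer extension, HpaI digestion and capillary electrophoresis; DMSO is baseline.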

For assay [16], the target named is X-box-binding protein 1 (Homo sapiens) (UniProt P17861). Nature of the assay: ATG_Xbp1_CIS: Attagene CIS-FACTORIAL HepG2 Assay for human X-box Binding Protein 1 (XBP1) (AID 2282972). The conditions noted are these: HepG2 XBP1 cis-element reporter, Attagene multiplex; actives raise or lower the signal. The gist of the method:
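HepG2, transient MRTU transfection (cis-promoter driven), 24 h compound exposure. Total RNA → oligo(dT) RT → PCR → 6-FAM labeling → HpaI cut → CE. Bidirectional fit vs DMSO.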

Assay [17] in a line: ATG_M_19_TRANS: Attagene TRANS-FACTORIAL HepG2 Assay for M19 Transcription Factor (Internal Marker) (AID 2282974; active = hit-call score of the fitted dose curve at least 0.9, where 1 is the maximum). Particulars: HepG2 Attagene TRANS-FACTORIAL M19 internal marker reporter. The gist of the method: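 Fluorescence of 6-FAM-labelled reporter cDNA fragments, separated by capillary electrophoresis, served as the readout. These derived from HepG2 cells carrying transfected GAL4-UAS reporter units after 24 h dosing, with DMSO as negative control.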

The nature of assay [18]: ATG_VDRE_CIS: Attagene CIS-FACTORIAL HepG2 Assay for human Vitamin D Receptor Element (VDRE) (AID 2282968). Particulars: HepG2 VDRE cis-reporter transcription, actives raise or lower the signal. The gist of the method: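 RT-PCR/CE readout of reporter mRNA; HepG2, transient transfection, 24 h dosing; DMSO baseline; bidirectional analysis.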
Assay [19] deals with Nuclear receptor subfamily 1 group I member 3 (Homo sapiens) (UniProt Q14994). Nature of the assay: ATG_CAR_TRANS: Attagene TRANS-FACTORIAL HepG2 Assay for human Constitutive Androstane Receptor (CAR) (AID 2282969; active = hit-call score of the fitted dose curve at least 0.9, where 1 is the maximum;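 also: activators raise reporter mRNA above DMSO so AC50 marks induction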). The conditions noted are these: HepG2 Attagene TRANS-FACTORIAL CAR reporter. The gist of the method:
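HepG2 cells transiently transfected with multiplexed GAL4-UAS reporter units expressing chimeric NR-Gal4 proteins; compound exposure 24 h. Reporter mRNA measured by RT-PCR, 6-FAM labelling, HpaI digestion and capillary electrophoresis; gain-of-signal fitted against DMSO baseline.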

In assay [20] the target is Androgen receptor (Homo sapiens) (UniProt P10275). Kind of assay: ATG_AR_TRANS: Attagene TRANS-FACTORIAL HepG2 Assay for human Androgen Receptor (AR) (AID 2282973; active = hit-call score of the fitted dose curve at least 0.9, where 1 is the maximum). Particulars: HepG2 Attagene TRANS-FACTORIAL AR reporter transcription. In a few lines: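 Transcriptional activity of an exogenous AR–Gal4 fusion read as GAL4-UAS reporter transcript levels in transfected human HepG2 cells after 24 h dosing. Detection via RT-PCR, 6-FAM labelling, HpaI digest and capillary electrophoresis; increase over DMSO baseline.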
Chain of Androgen receptor (Homo sapiens) (P10275 whole entry, looked up, the tested form may be a part): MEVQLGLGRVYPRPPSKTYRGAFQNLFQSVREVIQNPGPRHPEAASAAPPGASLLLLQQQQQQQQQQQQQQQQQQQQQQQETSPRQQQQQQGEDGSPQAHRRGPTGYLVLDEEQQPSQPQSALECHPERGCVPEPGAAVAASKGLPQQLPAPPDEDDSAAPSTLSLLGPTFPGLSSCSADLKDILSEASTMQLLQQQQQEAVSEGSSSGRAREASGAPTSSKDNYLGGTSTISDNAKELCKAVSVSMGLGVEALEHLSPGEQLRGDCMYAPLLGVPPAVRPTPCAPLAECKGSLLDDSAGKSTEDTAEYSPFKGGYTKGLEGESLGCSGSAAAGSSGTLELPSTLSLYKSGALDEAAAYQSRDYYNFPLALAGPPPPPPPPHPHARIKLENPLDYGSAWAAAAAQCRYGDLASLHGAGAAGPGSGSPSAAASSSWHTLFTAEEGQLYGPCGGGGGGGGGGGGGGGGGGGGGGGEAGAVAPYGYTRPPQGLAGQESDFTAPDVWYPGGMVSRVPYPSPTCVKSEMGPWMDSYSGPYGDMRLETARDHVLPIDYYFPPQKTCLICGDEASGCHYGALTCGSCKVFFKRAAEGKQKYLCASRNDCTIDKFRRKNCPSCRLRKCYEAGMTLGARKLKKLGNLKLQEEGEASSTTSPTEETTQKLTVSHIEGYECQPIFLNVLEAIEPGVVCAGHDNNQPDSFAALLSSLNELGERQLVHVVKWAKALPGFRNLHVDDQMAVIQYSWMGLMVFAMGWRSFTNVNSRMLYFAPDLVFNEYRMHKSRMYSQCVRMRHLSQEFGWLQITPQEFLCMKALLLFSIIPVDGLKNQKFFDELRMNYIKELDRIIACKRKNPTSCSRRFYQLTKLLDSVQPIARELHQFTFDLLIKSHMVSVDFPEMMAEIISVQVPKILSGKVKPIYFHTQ

Chain of Signal transducer and activator of transcription 3 (Homo sapiens) (P40763 whole entry, looked up): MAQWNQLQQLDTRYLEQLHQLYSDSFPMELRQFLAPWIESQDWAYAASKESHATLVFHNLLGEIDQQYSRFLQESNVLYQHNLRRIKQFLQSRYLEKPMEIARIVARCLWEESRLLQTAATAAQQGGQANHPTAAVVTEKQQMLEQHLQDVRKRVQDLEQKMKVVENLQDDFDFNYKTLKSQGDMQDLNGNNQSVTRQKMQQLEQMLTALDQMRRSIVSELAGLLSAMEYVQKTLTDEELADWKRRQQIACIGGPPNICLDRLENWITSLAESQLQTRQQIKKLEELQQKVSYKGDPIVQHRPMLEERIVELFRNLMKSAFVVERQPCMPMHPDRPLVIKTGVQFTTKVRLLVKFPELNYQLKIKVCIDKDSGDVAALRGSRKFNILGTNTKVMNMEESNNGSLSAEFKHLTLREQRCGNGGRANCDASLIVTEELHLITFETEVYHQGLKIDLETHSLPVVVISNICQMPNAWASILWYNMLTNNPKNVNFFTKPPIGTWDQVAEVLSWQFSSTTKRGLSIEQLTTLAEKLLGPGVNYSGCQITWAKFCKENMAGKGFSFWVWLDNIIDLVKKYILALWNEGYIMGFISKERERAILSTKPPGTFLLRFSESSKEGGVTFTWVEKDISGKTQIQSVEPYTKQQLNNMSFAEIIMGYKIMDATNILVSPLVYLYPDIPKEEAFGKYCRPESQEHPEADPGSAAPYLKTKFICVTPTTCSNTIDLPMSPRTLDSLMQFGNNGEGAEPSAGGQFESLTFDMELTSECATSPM
Chain of X-box-binding protein 1 (Homo sapiens) (P17861 whole entry, looked up): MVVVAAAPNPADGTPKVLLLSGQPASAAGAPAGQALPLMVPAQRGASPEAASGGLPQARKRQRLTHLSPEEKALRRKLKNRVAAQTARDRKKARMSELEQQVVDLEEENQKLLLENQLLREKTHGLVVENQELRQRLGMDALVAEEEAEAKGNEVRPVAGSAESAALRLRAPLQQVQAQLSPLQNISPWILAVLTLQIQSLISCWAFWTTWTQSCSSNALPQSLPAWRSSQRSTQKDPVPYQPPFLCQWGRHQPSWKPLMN
Chain of Paired box protein Pax-6 (Homo sapiens) (P26367 whole entry, looked up): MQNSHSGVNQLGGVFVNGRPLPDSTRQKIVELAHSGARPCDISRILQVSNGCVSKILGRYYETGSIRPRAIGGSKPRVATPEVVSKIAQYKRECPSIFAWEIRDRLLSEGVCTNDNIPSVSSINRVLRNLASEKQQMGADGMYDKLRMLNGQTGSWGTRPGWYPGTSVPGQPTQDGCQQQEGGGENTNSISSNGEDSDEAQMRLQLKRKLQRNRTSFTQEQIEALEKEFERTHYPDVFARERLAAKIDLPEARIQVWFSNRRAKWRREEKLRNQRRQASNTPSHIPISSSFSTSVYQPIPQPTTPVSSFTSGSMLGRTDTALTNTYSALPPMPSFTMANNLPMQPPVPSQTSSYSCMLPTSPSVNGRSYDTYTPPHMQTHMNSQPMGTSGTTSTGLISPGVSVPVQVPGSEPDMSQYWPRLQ
Chain of Nuclear receptor subfamily 1 group I member 3 (Homo sapiens) (Q14994 whole entry, looked up, the tested form may be a part): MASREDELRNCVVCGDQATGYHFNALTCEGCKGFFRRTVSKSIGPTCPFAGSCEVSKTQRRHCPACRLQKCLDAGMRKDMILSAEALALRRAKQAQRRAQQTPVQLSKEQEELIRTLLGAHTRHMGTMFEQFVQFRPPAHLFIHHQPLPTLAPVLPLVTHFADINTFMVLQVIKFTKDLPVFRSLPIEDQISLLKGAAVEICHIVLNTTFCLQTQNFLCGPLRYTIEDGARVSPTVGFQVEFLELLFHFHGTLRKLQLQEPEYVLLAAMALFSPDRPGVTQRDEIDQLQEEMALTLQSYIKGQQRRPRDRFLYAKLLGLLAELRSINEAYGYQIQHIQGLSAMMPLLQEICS
Chain of Steroid hormone receptor ERR1 (Homo sapiens) (P11474 whole entry, looked up, the tested form may be a part): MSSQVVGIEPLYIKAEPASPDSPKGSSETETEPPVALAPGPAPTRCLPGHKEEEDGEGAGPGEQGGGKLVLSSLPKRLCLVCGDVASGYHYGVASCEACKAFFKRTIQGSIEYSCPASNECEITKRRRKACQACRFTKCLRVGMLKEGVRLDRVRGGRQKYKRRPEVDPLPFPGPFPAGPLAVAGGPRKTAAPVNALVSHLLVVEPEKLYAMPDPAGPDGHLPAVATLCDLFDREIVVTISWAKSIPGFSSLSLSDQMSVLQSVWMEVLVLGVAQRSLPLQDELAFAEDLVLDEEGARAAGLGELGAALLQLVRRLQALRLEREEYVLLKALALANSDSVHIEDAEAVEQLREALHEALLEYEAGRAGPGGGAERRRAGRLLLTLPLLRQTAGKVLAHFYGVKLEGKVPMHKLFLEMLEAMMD

On to `N#Cc1cc(Br)c(O)c(Br)c1`, for which the outcome in assay [1], in assay [2], in [6], in [7], in assay [8] and in assay [9] was inactive. Besides, the call in [10], in [11], in [12], in assay [13], in [14] and in [15] was inactive. Also, in assay [17], the compound was called inactive. In addition, the concentration at half-maximal activity (AC50) was 18.4 µM (active) in assay [3], 21.1 µM (active) in [4], 50 µM (active) in assay [5] and 31.6 µM (active) in assay [16].

Regarding `CCOC(=O)C(Cl)Cc1cc(-n2nc(C)n(C(F)F)c2=O)c(F)cc1Cl` (stereo not drawn), the outcome in assay [1], in assay [2], in assay [4], in assay [5], in assay [6] and in assay [7] was inactive. Besides, the result in [9], in assay [10], in assay [11], in assay [12], in assay [13] and in assay [18] was inactive. For the same compound, the outcome in [19], in assay [14] and in assay [16] was inactive. The half-maximal activity concentration (AC50) in assay [3] is 39.8 µM (active).

In the case of `N#Cc1nn(-c2c(Cl)cc(C(F)(F)F)cc2Cl)c(N)c1S(=O)C(F)(F)F` (stereo not drawn), the AC50 in assay [1] was 19.4 µM (active); in [2] it was 48.4 µM (active); in assay [3], 2.37 µM (active) and 44.9 µM (active); in [4] it was 22.8 µM (active); in assay [18], 15.4 µM (active); in assay [14], 11.8 µM (active). For the same compound, the AC50 in assay [16] was 15.3 µM (active). Further, the outcome in [1], in [2], in [4], in [5], in assay [6] and in assay [7] was inactive. Moreover, the outcome in assay [9], in assay [10], in [11], in assay [12], in [13] and in [18] was inactive. Besides, the outcome in assay [19], in [14], in assay [15], in assay [16], in assay [20] and in assay [17] was inactive.

Values taken from PubChem BioAssay (EPA / NIEHS).
